Experimental data as given in PubChem BioAssay AID598 (SRMLSC, 2007).
Among all 85,000 compounds or so, about 5,100 (6%) were called active. This is one part of a sample in which actives are shown more often than they occur. Values without a mark were called inactive.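 Rule for the calls: active = viability at or below 40%; inactive = viability above 40%.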

Assay: proliferation blockers of H69AR lung cancer cells, primary screen, cell-based, human, 86K library (AID 598);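 note: multidrug resistant small cell line overexpressing MRP-1 efflux transporter; 100% = mean luminescence of untreated control wells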
Settings: H69AR lung tumor viability, ATP luminescence, 72 h; at 10 µM; stronger effect = lower value

Going from `c1ccc(-n2nc3ccccc3n2)cc1` to `c1ccc(Nc2n[nH]nc2-c2ccccc2)cc1`, the viability falls from 96% to 94.2%.

First: Cc1nn(Cc2ccccc2)c2c1C(c1ccccc1)C(C#N)=C(N)O2 (centres undefined)
Second: Cc1cc(C(=O)Nc2ccccc2N2CCOCC2)c2ccccc2n1
The viability of the first is higher: 76.3% for the first, 67.9% for the second.

Compared with `Cc1cc(C(=O)OC(C)C(=O)Nc2cccc(S(=O)(=O)N3CCOCC3)c2)c(C)o1` (centres undefined), `Cc1ccc(C(=O)Nc2ccccc2C(=O)NC2CCCCC2)cc1S(=O)(=O)N1CCOCC1` is lower in viability: 102% for the first, 73% for the second.

First: COC(=O)C1C(=O)NCC1c1ccc(C)cc1 (centres undefined)
Second: CCOC(=O)C1C(=O)NCC1c1ccccc1 (centres undefined)
The viability of the first is lower: 82.2% for the first, 99.9% for the second.

Compared with `COC(=O)C1=C(Nc2ccc(OC)cc2)C=C(C)C(C(=O)OC)C1c1ccc(C)cc1` (centres undefined), `CCCCC(C(=O)OCC(=O)c1ccc(OC)cc1)N1C(=O)c2ccccc2C1=O` (centres undefined) is higher in viability: 55.6% for the first, 95% for the second.

Compared with `CCOC(=O)c1ccc2c(c1)nc(C)n2CC`, `CCn1nnnc1SCC(=O)c1ccc(C)cc1C` is lower in viability: 113% for the first, 101% for the second.

First: Cc1nnc(NC(=O)CCCOc2ccccc2)s1
Second: O=C(Nc1nnc(C2CC2)s1)c1ccccn1
The viability of the first is higher: 93.8% for the first, 81% for the second.

First: CCC(CC)C(=O)N1CC(=O)Nc2ccc(Br)cc2C1c1ccccc1 (centres undefined)
Second: CCC1(CC)Cc2ccccc2-c2nc3ccccc3c(=O)n21
The viability of the first is lower: 87% for the first, 88.7% for the second.

Compared with `COC(=O)/C(NC(C)=O)=C(\C)c1ccc(Cl)cc1`, `CC(C)Oc1ccc(C(=O)NC(C)(C)CO)cc1` is higher in viability: 102% for the first, 106% for the second.

Compared with `Cc1cccc(NC(=O)/C(=C\c2ccco2)NC(=O)c2ccccc2)c1`, `O=C(Nc1cccc(NC(=O)c2ccco2)c1)c1cnccn1` is higher in viability: 85.2% for the first, 87.2% for the second.

Going from `CCOC(=O)C1CCCN(C(=O)CN(c2ccc(OC)cc2)S(=O)(=O)c2c(C)noc2C)C1` (centres undefined) to `Cc1cc(C)cc(N(CC(=O)NCC2CCCO2)S(=O)(=O)c2c(C)noc2C)c1` (centres undefined), the viability rises from 78.5% to 92.5%.

First: O=C(c1cc2sccc2n1Cc1ccc(F)cc1)N1CCc2ccccc21
Second: O=C(CSCc1ccccc1)N1CCc2ccccc21
The viability of the first is lower: 76% for the first, 84.8% for the second.

First: COC(=O)c1cc(NC(=O)CC2C(=O)NCCN2C(=O)c2ccc(F)cc2)cc(C(=O)OC)c1 (centres undefined)
Second: CC(C)C(=O)Nc1c(C(=O)c2ccc(F)cc2)oc2ccccc12
The viability of the first is lower: 80% for the first, 83.5% for the second.

Going from `C=C1c2cc(CC)ccc2NC(=O)N1c1ccc(C)cc1` to `O=C1Nc2ccccc2C12Nc1ccccc1S2` (centres undefined), the viability falls from 91.4% to 85.7%.

First: CCC(=O)NC(Nc1nc2ccc(C)cc2s1)(C(=O)OC)C(F)(F)F (centres undefined)
Second: Cc1ccc2c(Cl)c(C(=O)NCCCn3ccnc3)sc2c1
The viability of the first is lower: 82.5% for the first, 88.9% for the second.

Compared with `CC(C)CC(=O)Nc1cc(C(F)(F)F)ccc1N1CCOCC1`, `CCOc1cc(N2CCOCC2)c(OCC)cc1NC(=O)COC(=O)[C@H](Cc1c[nH]c2ccccc12)NC(C)=O` is lower in viability: 80.6% for the first, 71.8% for the second.

Going from `O=C(NCc1ccco1)c1ccc(Cn2c(=O)c3sccc3n(Cc3ccc(F)cc3)c2=O)cc1` to `Cc1ccc(N(Cc2ccc(C(=O)Nc3ccccc3C(=O)NCc3ccco3)cc2)S(C)(=O)=O)cc1C`, the viability falls from 82.3% to 79.5%.

Compared with `COc1ccccc1NC(=O)C1CCCN(c2cc(C)nc3ncnn23)C1` (centres undefined), `COc1ccccc1N1CCN(C(=O)c2cc3c(-c4ccc(Cl)cc4)nn(C)c3s2)CC1` is lower in viability: 85.4% for the first, 79.4% for the second.

First: COc1cccc(-c2nn(C)c3sc(C(=O)N4CCN(c5ccccc5)CC4)cc23)c1
Second: COC(=O)c1cn(-c2ccccc2)nc1-c1cccnc1
The viability of the first is lower: 70.9% for the first, 108% for the second.

Compared with `CSc1nc(-c2ccco2)nn1C(=O)CCc1ccccc1`, `O=C(CCc1ccccc1)NCc1cccnc1` is higher in viability: 94.3% for the first, 97.5% for the second.

Compared with `O=C(NCCSCc1ccccc1)c1ccc(Cl)c(S(=O)(=O)N2CCOCC2)c1`, `CN(C)S(=O)(=O)c1ccc(N2CCCC2)c(C(=O)NCc2ccccc2)c1` is higher in viability: 72.6% for the first, 83.6% for the second.

First: CCCc1noc2c1/C(=N\O)CCC2
Second: Cc1c(Br)cc(C(=O)N2CCCCCC2)c(C)c1C
The viability of the first is higher: 111% for the first, 85.9% for the second.

First: COC(=O)c1oc2ccc(Br)cc2c1NC(C)=O
Second: CCN(CC)CCNC(=O)CCCCCn1c(=O)[nH]c2cc(C(=O)OC)ccc2c1=O
The viability of the first is lower: 95% for the first, 102% for the second.

Compared with `CN(C)c1ccc(CNC2C3CC4CC(C3)CC2C4)cc1` (centres undefined), `CCOc1ccccc1C(=O)NC1CC2CCCC(C1)N2Cc1ccccc1` (centres undefined) is lower in viability: 99.4% for the first, 72.2% for the second.

First: O=C(Nc1cccc(Cl)c1)Nc1nnc(-c2ccccc2)o1
Second: Nc1ccc(-c2nnc(-c3ccc(-c4ccccc4)cc3)o2)cc1
The viability of the first is higher: 70.9% for the first, 55% for the second.

First: Cc1ccccc1NC(=O)NCc1ccco1
Second: CC(C)(C)c1ccc(C(=O)NCCC(=O)NCc2ccco2)cc1
The viability of the first is higher: 99.6% for the first, 87.7% for the second.

First: CCC(c1nnnn1C(C)(C)C)N(Cc1cc2cccc(C)c2n2nnnc12)C1CCCC1 (centres undefined)
Second: COc1ccccc1C(c1nnnn1C(C)(C)C)N1CCN(Cc2ccccc2)CC1 (centres undefined)
The viability of the first is lower: 78.9% for the first, 85.2% for the second.

First: CCOc1cc(NC(=O)c2ccco2)c(OCC)cc1NC(=O)COc1ccccc1
Second: O=C(Nc1ccccc1C(=O)NCCCn1ccnc1)c1ccc(Cl)cc1Cl
The viability of the first is higher: 91.9% for the first, 75.6% for the second.

Going from `Cc1cc(C)c(NC(=O)CN2CCOCCOCCOCCOCC2)c(C)c1` to `Cc1ccc(S(=O)(=O)/N=C(\CN2CCOCC2)N2CCOCC2)cc1`, the viability falls from 97.2% to 96.2%.

Going from `Cc1cc(Cl)c(S(=O)(=O)N(C)C)cc1OCC(N)=O` to `Cc1ccc(NS(=O)(=O)c2c(C)[nH]c(=O)[nH]c2=O)cc1C`, the viability rises from 96% to 112%.

First: CC/C(O)=N\S(=O)(=O)c1ccc(N=NN(C)C)cc1
Second: Cc1ccc(S(=O)(=O)NCCSC(C)(C)C)cc1
The viability of the first is lower: 85.7% for the first, 106% for the second.

Going from `COCCn1c(C)cc(C2=NNC(=Nc3ccc(F)cc3)SC2)c1C` to `CCOC(=O)C1=C(O)CSC1=Nc1cccc(Cl)c1`, the viability rises from 88.2% to 91.2%.

First: CN1CCN(C(=O)Cn2c(C(F)(F)F)nc3ccccc32)CC1
Second: CC(=O)Nc1ccc(OCC(O)CN2CCN(c3ccccc3Cl)CC2)cc1 (centres undefined)
The viability of the first is lower: 96.4% for the first, 100% for the second.

First: O=C1Nc2cc(Cl)c(Cl)cc2N(O)N1c1cc(Cl)cc(Cl)c1
Second: Cc1cc(C)n(-c2nnc(C)n2NC(=O)c2cccc(Cl)c2)n1
The viability of the first is higher: 102% for the first, 88.1% for the second.

Going from `COc1cccc(N(CC(=O)NCCSc2ccccn2)S(C)(=O)=O)c1` to `CCOc1ccccc1C(=O)NCCCn1ccnc1`, the viability rises from 95.5% to 98.9%.

First: CC1(C)OC(=O)N2CCc3ccccc3C21C (centres undefined)
Second: O=C(Nc1ccc(S(=O)(=O)N2CCc3ccccc3C2)cc1)c1ccccc1
The viability of the first is higher: 91.6% for the first, 69% for the second.

Compared with `O=C(CN1CCN(S(=O)(=O)/C=C/c2ccccc2)CC1)NC(=O)NCc1ccco1`, `O=C(NCCCn1ccnc1)Nc1ccc(Cl)cc1Cl` is lower in viability: 93.8% for the first, 93.2% for the second.

Compared with `O=C(NC(C(=O)NCCN1CCOCC1)C12CC3CC(CC(C3)C1)C2)C1CCCCC1` (centres undefined), `Cc1nnc(SC(C)C(=O)Nc2ccc(S(=O)(=O)NC3CCCCC3)cc2)s1` (centres undefined) is lower in viability: 90.9% for the first, 90.2% for the second.

Compared with `CCCCCCOc1ccc(OC(=O)c2cccnc2)cc1`, `COc1ccc(-c2nnc(SCC(=O)c3ccc4c(c3)OCCO4)o2)cc1` is higher in viability: 99.5% for the first, 102% for the second.

First: COc1ccc(-c2nnc(SC(C)C#N)o2)cc1 (centres undefined)
Second: FC(F)(F)c1cnc(Oc2ccccc2-c2nnc(-c3ccc(Cl)cc3)o2)c(Cl)c1
The viability of the first is lower: 86.7% for the first, 92.2% for the second.

Compared with `CCCCCCNCCn1cnc2c(N)ncnc21`, `OC(COc1cccc(OCC(O)CN2CCCC2)c1)CN1CCCC1` (centres undefined) is lower in viability: 105% for the first, 99.3% for the second.

For `COC(=O)C1=C(Nc2ccc(C)cc2)C=C(C)C(C(=O)OC)C1c1ccc(F)cc1` (centres undefined), the viability was 12.1% (active).
In the case of `Cc1cc(C)cc(N(CC(=O)N2CC=C(c3ccccc3)CC2)S(=O)(=O)c2c(C)noc2C)c1`, the viability is reported as 22.6% (active).
With `CCc1ccc2c(c1)C1(NN=C(c3ccccc3)S1)C(=O)N2` (centres undefined) the viability was 15.2% (active).
For `CCOC(=O)N1CCN(C(=O)c2cc3c(-c4ccc(Cl)cc4)nn(C)c3s2)CC1`, the viability was 31.4% (active).
With `Cc1ccccc1CSCCNC(=O)c1ccc(Cl)c(S(=O)(=O)N2CCOCC2)c1` the viability was 24.7% (active).
With `COc1ccc(C(=O)c2oc3ccc(Br)cc3c2NC(C)=O)cc1` the viability was 37.9% (active).
In the case of `CC(C)(C)c1ccc(NC(=O)NCc2ccco2)cc1`, the viability is reported as 39.5% (active).
For `CCOc1cc(N2CCOCC2)c(OCC)cc1NC(=O)COc1cccc2cccnc12`, the viability was 21.9% (active).
For `Clc1cccc(N=C2NN=C(c3ccc4c(c3)OCCO4)CS2)c1`, the viability was 1.44% (active).
For `O=C(COC(=O)c1ccc(S(=O)(=O)N2CCc3ccccc3C2)cc1)NC(=O)NCc1ccco1`, the viability was 18.3% (active).
With `Nc1ccc(Nc2ccccc2)cc1` the viability was 15.3% (active).
In the case of `O=C(NCc1cccnc1)c1cn(-c2ccccc2)nc1-c1cccs1`, the viability is reported as 9.99% (active).
For `COc1ccc(-c2nnc(SC(=O)N3c4ccccc4Sc4ccccc43)o2)cc1`, the viability was 4.55% (active).
For `Cc1ccc(Nc2cc(=O)n(C3CCCCC3)c(=O)[nH]2)cc1C`, the viability was 9.54% (active).
In the case of `CCCC(=O)Nc1ccc(C(=O)NCCCn2ccnc2)cc1`, the viability is reported as 15.8% (active).
In the case of `CCCCC(=O)Nc1ccc(C(=O)NCCCn2ccnc2)cc1`, the viability is reported as 7.32% (active).
With `O=C(C(c1ccccc1)c1ccccc1)N1CCN(CC(O)COc2ccccc2)CC1` (centres undefined) the viability was 27.1% (active).
